Screen size: about 2,100 compounds; about 650 (31%) were called active. Roughly 16% stayed inconclusive and do not appear here. Calls follow the shape of the dose curve; as a rule, active = well fitted inhibition curve with a large enough effect; inconclusive = small, poorly fitted or top-dose-only effect; inactive = flat fitted curve, though single readings scatter. Some of the results follow. A call without a number means that no potency is given here.
Assay: qHTS for inhibitors of Vif-A3G interactions: Cherry picks; also: nearly all actives have a fitted effect of over 80% in size
Conditions: HeLa A3G-eYFP + Vif (tagged APOBEC3G with the HIV-1 protein that degrades it), 24 h; Potency: eYFP fluorescence increase; series mostly up to 36.9 µM
Description: The recent discovery and characterization of host restriction factors, which provide a potent defense to invading retroviruses, has provided new targets for antiviral drug development. APOBEC3G (A3G) and APOBEC3F (A3F) are potent cytidine deaminases that block HIV-1 replication; HIV-1 expresses the Vif protein, which counteracts A3G and A3F by binding to them and inducing their proteasomal degradation. The Vif-A3G and Vif-A3F interactions provide two potential targets for development of small molecules which can interfere with the ability of Vif to degrade A3G or A3F. […] To identify inhibitors that can interfere with Vif mediated degradation of A3G and A3F, we have developed Hela cell lines that stably express A3G or A3F tagged with eYFP at the C-terminal end (A3G-eYFP or A3F-eYFP, respectively) and Vif. In the absence of an inhibitor, Vif induces degradation of A3G-eYFP and A3F-eYFP, and the cells are not fluorescent. In the presence of an inhibitor, it is expected that Vif will be unable to degrade A3G-eYFP and/or A3F-eYFP, resulting in an increase in yellow fluorescence. In this assay, Vif A3G was screened against the cherry picks ordered from the MLSMR. NIH Chemical Genomics Center [NCGC] NIH Molecular Libraries Probe Centers Network [MLPCN] MLPCN Grant: MH093245 Assay Submitter (PI): Vinay Pathak, National Cancer Institute
A3G-Vif cells were harvested from T225 flask and resuspended in phenol free OPTI-MEM medium with 5% FBS. Then 5 uL of 140,000 cells/mL resuspended cells was dispensed into each well of low base Aurora COC 1,536-well plates (black walled, clear bottom) using a Multidrop Combi dispenser. After overnight culture at 37 deg C with 5% CO2, a total of 23 nL of compounds at 5 selected concentrations from the NPC or positive control (2 mM stock of MG132) in DMSO was transferred to each well of the assay plate using a pintool (Kalypsys, San Diego, CA), and the plates were further incubated at 37 deg C with 5% CO2 for 24 hours. After that, the plates were measured on Acumen Explorer (TTP Lab Tech). The fluorescence was detected by 488 nm/Ex and […].
Potency is read from the fitted curve at half-maximal effect.

SMILES | Potency
c1ccc2c(c1)nc(N1CCOCC1)c1nnnn12 | inactive
COc1ccccc1N1C(=O)c2cccc3c(C(=O)O)ccc(c23)C1=O | inactive
CC(CC(=O)Nc1ccc2c(c1)c(=O)n(C)n2-c1ccccc1F)c1ccccc1 (stereo not drawn) | inactive
CCOC(=O)c1ccc(N=Nc2c(C)c(C#N)c(O)[nH]c2=O)cc1 | inactive
COc1cc(C(=O)Nc2ccc3ccccc3c2)cc(OC)c1OC | inactive
CCN(Cc1ccccc1)c1ccc(/C=C/c2nccc3ccccc23)cc1 | 20.6 µM (active)
COc1ccc(OC)c2sc(NC(=O)CCS(=O)(=O)c3ccccc3)nc12 | inactive
CN(C)c1ccc(/C=C2\SC(=S)N(Nc3ncc(C(F)(F)F)cc3Cl)C2=O)cc1 | 3.66 µM (active)
COc1cc(/C=N/Nc2cc(C)nc(NS(=O)(=O)c3ccccc3)n2)ccc1O | inactive
CN(C)c1ccc(/C=C/c2ccnc3ccc(-c4ccccc4)cc23)cc1 | 18.4 µM (active)
COc1ccc(CN2C(=O)C(C)Nc3ncnc(N4CCc5ccccc5C4)c32)cc1 (stereo not drawn) | inactive
Cn1c(-c2ccccc2)cc2c3no[n+]([O-])c3ccc21 | inactive
COc1ccc(-c2cnc3c(NC=O)cc(-c4ccoc4)cn23)cc1OC | inactive
Cc1cc(NC(=O)NC(=O)c2ccccc2NC(=O)C(C)N)ccc1Oc1ncc(Br)cn1 (stereo not drawn) | inactive
CCn1c(O)c(/C=N/NC(=O)c2ccncc2)c(=O)n(CC)c1=S | inactive
COc1cc2c(cc1OC)C1=CC(=O)C(=O)N1C(C)(C)C2 | 17.7 µM (active)
COCCCNC(=S)N/N=C/c1cccc(OC)c1O | inactive
Cn1c(=O)c2cc(NC(=O)NCc3ccc(F)cc3)ccc2n1C/C=C/c1ccccc1 | inactive
O=C(N/N=C/c1ccc2c(c1)OCO2)c1cccc2ccccc12 | inactive
COc1cc(/C=C2\SC(=S)N(NC(=O)c3ccccc3O)C2=O)ccc1O | 23.1 µM (active)
Cc1ccc(C(=O)O)cc1Nc1nc2ccccc2n2nnnc12 | inactive
CCCn1c(SCC(=O)Nc2ccccc2OC)nnc1-c1ccco1 | inactive
Cc1ccccc1NCC(=O)N=Nc1c(O)[nH]c2ccc([N+](=O)[O-])cc12 | inactive
COc1cccc(NC(=O)c2oc3ccc(S(=O)(=O)N4CCC5(CC4)OCCO5)cc3c2C)c1 | inactive
CC(=O)Nc1sc(/C(C#N)=C\c2cccc(Cl)c2)nc1-c1ccc(C)cc1 | 8.2 µM (active)
O=C1NC(c2cccc(Cl)c2)Nc2ccccc21 (stereo not drawn) | inactive

SMILES | Potency
CCOc1ccccc1OCC(=O)N/N=C(\C)Cc1ccc(OC)cc1 | inactive
Cc1cc(C)nc(-n2nc(C)cc2NC(=O)c2ccc(F)cc2F)n1 | inactive
COc1ccc(-n2cc3c(-c4cccc(Br)c4)nnc(C)c3n2)cc1 | inactive
Cc1cc(N2CCCC2)ccc1/C=C1\NC(=S)N(C)C1=O | 3.66 µM (active)
COC(=O)c1c(N2C(=O)[C@H]3[C@@H](C2=O)[C@]2(C(=O)Nc4c(C)cccc42)N2CCC[C@@H]32)sc(C)c1C | inactive
COc1ccc(/C=c2\s/c(=C/C(=O)c3ccc(C)cc3)[nH]c2=O)c(OC)c1 | 20.6 µM (active)
CCN(CC)C(=O)c1ccc(/C=C/c2c[nH]c3ccccc23)[n+](C)c1 | 18.4 µM (active)
COc1cc(Nc2nc3ccccc3n3nnnc23)cc(OC)c1OC | 20.6 µM (active)
CCc1ccc(N=Nc2ccc(O)c3[nH]cnc23)cc1 | 13 µM (active)
O=C(c1[nH]c(C(F)(F)F)nc1-c1ccccc1)N1CCN(c2ccccc2)CC1 | inactive
OCC[n+]1ccc(/C=C/c2c[nH]c3ccccc23)cc1 | 10.3 µM (active)
O=C(c1ccccn1)C1CCCN(Cc2cn[nH]c2-c2cc3ccccc3o2)C1 (stereo not drawn) | inactive
Cc1ccc(C(=O)NCCn2c(N)c(C#N)c3nc4ccccc4nc32)cc1 | 23.1 µM (active)
CCN(CC)c1ccc(NC(=O)CSc2nc(C3CC3)nc3ccccc23)cc1C | inactive
COc1ccc(C(C)(O)c2nc(-c3ccccc3OC)cs2)cc1 (stereo not drawn) | inactive
Clc1ccc2c(c1)C(C1=NCCN1)c1ccccc1CS2 (stereo not drawn) | inactive
COc1ccc(-c2cc(NC(C)=O)c3ncc(-c4cc(OC)c(OC)c(OC)c4)n3c2)cn1 | inactive
C[n+]1ccc(/C=C/c2cc[n+](C)c3ccccc23)c2ccccc21 | inactive
N#C/C(=C/c1ccc(-c2ccc([N+](=O)[O-])cc2)o1)C(=O)Nc1nc(-c2cccs2)cs1 | inactive
CCN(CC)c1ccc2cc(-c3nc4sc5c(c4c(=O)[nH]3)CCC(C(C)(C)C)C5)c(=O)oc2c1 (stereo not drawn) | inactive
CCOC(=O)Cc1csc(NC(=O)c2sc3nc4c(C)cc(C)cc4cc3c2N)n1 | 20.6 µM (active)
Cc1cnc(NC(=O)CC(C)c2ccccc2)s1 (stereo not drawn) | inactive
O=C(NNC1=Nc2cccc3cccc1c23)c1ccc(Br)cc1 | 18.4 µM (active)
N#CC1=C(N)C(C#N)(C#N)[C@H](c2ccoc2)[C@H]2CN(Cc3ccccc3)CC=C12 | inactive
CN1CCc2c(sc3c2C(=O)NC(c2ccc(-c4ccc(Cl)cc4)o2)N3)C1 (stereo not drawn) | 11.6 µM (active)
CCOC(=O)/C(C#N)=C\C=C1C=CN(C)C=C1 | 8.2 µM (active)

SMILES | Potency
CC(C)NC(=S)N/N=C1\CCCCc2ccccc21 | inactive
C[n+]1cc(C(=O)N2CCCCC2)ccc1/C=C/c1c[nH]c2ccccc12 | 14 µM (active)
Nc1c(C(=O)Nc2nc3ccccc3s2)sc2nc(-c3cccs3)ccc12 | 18.4 µM (active)
O=C(N/N=C/c1ccc2c(c1)OCO2)c1cc(-c2ccco2)nc2ccccc12 | inactive
Cc1cc(C)c(S(=O)(=O)Oc2ccccc2[N+](=O)[O-])c(C)c1 | inactive
Cc1cccc(NC(=O)/C=C/c2ccc([N+](=O)[O-])s2)c1 | 4.11 µM (active)
O=C(NCCN1C(=O)S/C(=C\c2ccc(OC(F)F)cc2)C1=O)c1cnccn1 | inactive
O=C(CSc1nc(-c2ccco2)cc(C(F)(F)F)n1)Nc1cccnc1 | inactive
Cc1cc(N(C)C)c(C)cc1/C=C/c1ccnc2ccccc12 | 20.6 µM (active)
COc1ccccc1NS(=O)(=O)c1cc([N+](=O)[O-])ccc1N/N=C/c1c[nH]c2ccccc12 | 16.4 µM (active)
N#C/C(=C\c1ccc(-c2ccc(F)cc2F)o1)c1nc2ccccc2[nH]1 | 20.6 µM (active)
COc1ccc(C2C(C#N)=C(N)Oc3cc(N)ccc32)cc1OC (stereo not drawn) | inactive
C=CCSc1nc2sc3c(c2c(=O)n1CC)CCC3 | inactive
COc1ccc2c(c1)c(/C=C/c1cc[n+](C)cc1)cn2C | 1.98 µM (active)
CCc1cccc2cc3c(N)c(C(=O)Nc4ccc(S(=O)(=O)N5CCCC5)cc4)sc3nc12 | 4.98 µM (active)
COc1cc(/C=C2\COC/C(=C\c3cc(OC)c(OC)c(OC)c3)C2=O)cc(OC)c1OC | inactive
COc1ccc(Cn2c(C)nc3c(c2=O)c2nc4ccccc4nc2n3Cc2ccco2)cc1 | 5.8 µM (active)
N#C/C(=C/c1ccc(N2CCCCCC2)o1)c1ccc(Cl)cc1 | 0.651 µM (active)
COc1ccc(CN(C(C)=O)c2cccc(C)c2C)cc1 | inactive
CN(C)c1ccc(/C=C/c2ccnc3ccccc23)cc1O | 18.4 µM (active)
N#CC1=C(N)Oc2cc(N)ccc2C1c1ccccc1 (stereo not drawn) | inactive
CC[n+]1c(/C=C/Nc2ccccc2)oc2ccccc21 | 14.6 µM (active)
CS(=O)(=O)N(CC(=O)N1CCN(Cc2ccccc2)CC1)c1ccccc1F | inactive
CCN(CC)c1nc(C=Cc2ccc(N(C)C)cc2)c2nccnc2n1 | 2.06 µM (active)
C=CCOC(=O)C1=C(C)Nc2nnnn2C1c1cccs1 (stereo not drawn) | inactive
COc1cc(C(=O)N/N=C/C2CC=CCC2)cc(OC)c1OC (stereo not drawn) | inactive

SMILES | Potency
COc1ccc2c(C)cc(SCC#N)nc2c1 | 18.4 µM (active)
CCOc1ccc(C(C)=O)cc1COc1cccnc1[N+](=O)[O-] | inactive
N=c1n(CC(=O)c2ccc([N+](=O)[O-])cc2)c2ccccc2n1Cc1ccccc1 | 18.4 µM (active)
CSc1nc(Sc2ccccc2Cl)c2ccccc2n1 | inactive
Cn1c(=O)[nH]c(=O)c2c1nc(Br)n2Cc1cccc(Br)c1 | inactive
CCC(C)n1c(NC(=O)c2ccccc2)c(C#N)c2nc3ccccc3nc21 (stereo not drawn) | 18.4 µM (active)
CCOc1ccc(-c2cc(C(=O)N/N=C(\C)c3cccnc3)c3ccccc3n2)cc1 | inactive
CCC/C=N/NC(=O)c1[nH]c2c([N+](=O)[O-])cccc2c1C | inactive
Cc1ccc(NC(=O)C2CCN(S(=O)(=O)c3ccc(Cl)c(C(F)(F)F)c3)CC2)nc1 | inactive
O=C(N/N=C/c1ccco1)c1cc(-c2ccncc2)nc2ccccc12 | inactive
CN(C)c1ccc(/C=C/c2ccncc2)cc1 | 20.6 µM (active)
O=C(OCCC12CC3CC(CC(C3)C1)C2)c1ccc(NCc2cc(O)ccc2O)cc1 | inactive
Cc1ccc(C=NNC(=O)c2cc(-c3cccnc3)nc3ccccc23)o1 | inactive
Cc1c(NC(=O)c2csc3c2CCCC3)c(=O)n(-c2ccccc2)n1C | inactive
Cc1c(N=C2N=C(NC(=O)c3cccs3)c3ccccc32)c(=O)n(-c2ccccc2)n1C | 14 µM (active)
CN(C)CCCN(C(=O)/C=C/c1cccs1)c1nc2ccc(F)cc2s1 | inactive
O=C(COc1ccccc1-c1ccccc1)NN=C1CCCC1 | inactive
CC(=O)Nc1ccc(CC(=O)NCCC(c2ccccc2)c2ccccc2)cc1 | inactive
CC(=O)Nc1cccc(-c2ccnc3c2CC(C)(C(=O)NCc2ccccc2)O3)c1 (stereo not drawn) | inactive
O=C(NCc1cccs1)C1CCN(c2ccc(S(=O)(=O)N3CCOCC3)cc2Cl)CC1 | inactive
COc1ccc(-c2cnnc(N/N=C/c3ccc(O)c(OC)c3)n2)cc1 | inactive
O=C(Nc1ccccc1-c1nc2ccccc2[nH]1)c1ccc(N2C(=O)CCC2=O)cc1 | 23.1 µM (active)
O=c1[nH]c2cc(Br)cnc2nc1/C=C(\O)c1ccc(F)cc1 | 13 µM (active)
Nc1c(C(=O)N/N=C/c2cccnc2)oc2nc(-c3ccccc3)cc(-c3ccco3)c12 | 5.8 µM (active)
Brc1ccc2c(c1)C(c1cccnc1)=NNC(c1cccs1)=N2 | inactive
